# Measured values as given in PubChem BioAssay (NCI).
# Compounds without any hit were thinned out: in the full panel of roughly 79,000, 15% have a hit. A number with no mark means an inactive call. The source made the active and inactive calls. Cut-off read from the data, not from the text of the source: active = growth inhibition above about 70%; inactive = the rest.
# Assays:
# [1] = NCI Yeast Anticancer Drug Screen. Data for the wt1 strain (AID 149);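 note: 0% = growth of vehicle-treated wt1 cultures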; conditions: S. cerevisiae wt1 strain (SPY 50644) growth inhibition, hits give high values
# Outline: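 Vehicle-normalised growth inhibition; strain wt1; compound exposure.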
# [2] = NCI Yeast Anticancer Drug Screen. Data for the rad50EPP+ strain (AID 151);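 note: 0% = growth of vehicle-treated control cultures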; conditions: S. cerevisiae rad50 mutant strain, hits give high values
# Outline: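 Growth inhibition read against vehicle controls in rad50EPP+ yeast, a strain altered in DNA damage repair, after compound exposure.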
# [3] = NCI Yeast Anticancer Drug Screen. Data for the mgt1 strain (AID 153); conditions: S. cerevisiae mgt1 mutant growth inhibition, hits give high values
# Outline: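 mgt1 yeast grown with test compound; read-out is growth inhibition versus vehicle-treated cultures.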
# [4] = NCI Yeast Anticancer Drug Screen. Data for the rad50 strain (AID 155);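 note: 0% = growth of vehicle-only cultures of the same strain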; conditions: S. cerevisiae rad50 strain growth inhibition, hits give high values
# Outline: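 A DNA repair-deficient yeast mutant serves as the test organism; compound-induced growth inhibition is calculated against vehicle-treated cells.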
# [5] = NCI Yeast Anticancer Drug Screen. Data for the mec2-1 strain (AID 157); conditions: S. cerevisiae mec2-1 strain, hits give high values
# Outline: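 Yeast mec2-1 mutant treated with compound. Readout: growth inhibition vs vehicle controls.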
# [6] = NCI Yeast Anticancer Drug Screen. Data for the rad14 strain (AID 159);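 note: 0% = growth of vehicle-treated control cultures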; conditions: S. cerevisiae rad14 strain growth inhibition, hits give high values
# Outline: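 Vehicle-treated cultures served as the baseline for growth inhibition of a DNA repair-mutant yeast strain exposed to each compound.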
# [7] = NCI Yeast Anticancer Drug Screen. Data for the sgs1 mgt1 strain (AID 161);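 note: 0% = growth of cultures given vehicle only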; conditions: S. cerevisiae sgs1 mgt1 strain, hits give high values
# Outline: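 Inhibition of yeast growth, normalised to vehicle-treated controls, is reported for a strain bearing genetic alterations in DNA damage repair.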
# [8] = NCI Yeast Anticancer Drug Screen. Data for the CLN2oe strain (AID 163);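 note: 0% = growth of vehicle-only control cultures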; conditions: S. cerevisiae CLN2oe strain, hits give high values
# Outline: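 Read-out: yeast growth inhibition, expressed relative to vehicle-only controls. The strain bears an engineered cell-cycle alteration.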
# [9] = NCI Yeast Anticancer Drug Screen. Data for the cln2 rad14 strain (AID 165);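 note: 0% = growth equal to vehicle treated cultures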; conditions: S. cerevisiae cln2 rad14 strain, hits give high values
# Outline: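 cln2 rad14 yeast strain; compound exposure; growth inhibition read vs vehicle controls.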
# [10] = NCI Yeast Anticancer Drug Screen. Data for the bub3 strain (AID 167); conditions: S. cerevisiae bub3 mutant strain, hits give high values
# Outline: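 Inhibition values come from growth of compound-treated mutant yeast normalised to vehicle-treated controls.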
# [11] = NCI Yeast Anticancer Drug Screen. Data for the wt2 strain (AID 169);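 note: 0% = growth of vehicle-treated yeast cultures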; conditions: S. cerevisiae wt2 strain growth inhibition, hits give high values
# Outline: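 Read-out: growth inhibition versus vehicle-treated control cultures after compound exposure of the yeast strain.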
# [12] = NCI Yeast Anticancer Drug Screen. Data for the mlh1 strain (AID 171);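 note: 0% = growth of vehicle-treated control cultures of the same strain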; conditions: S. cerevisiae mlh1 strain growth inhibition, hits give high values
# Outline: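 Read-out: growth inhibition versus vehicle controls. Strain: engineered yeast with a defined DNA repair or cell cycle defect, compound-treated.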
# [13] = NCI Yeast Anticancer Drug Screen. Data for the sgs1 strain (AID 173);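 note: 0% = growth of vehicle-only control cultures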; conditions: S. cerevisiae sgs1 mutant, hits give high values
# Outline: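 Read-out: yeast growth inhibition relative to vehicle controls, following compound exposure of a strain with a defined DNA repair/cell cycle alteration.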
# [14] = NCI Yeast Anticancer Drug Screen. Data for the mlh1 rad18 strain (AID 175); conditions: S. cerevisiae mlh1 rad18 strain growth inhibition, hits give high values
# Outline: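 Yeast w/ defined DNA-repair lesions; compound exposure; growth vs vehicle controls → % inhibition.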
# [15] = NCI Yeast Anticancer Drug Screen. Data for the rad18 strain (AID 177); conditions: S. cerevisiae rad18 mutant growth inhibition, hits give high values
# Outline: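 Readout: growth inhibition vs vehicle controls. Cells: genetically altered yeast strain, DNA repair defect.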
# [16] = at 5.0 µM (retest, dose inferred, filed as 0.5)
# [17] = at 50.0 µM (retest, dose inferred, filed as 5.0)
compound,measurement,setting,value
C=Cc1c(C)c(O)cc2c1-c1ccc(O)c(C)c1CC2,growth inhibition,[1]; at 1.2 µM,-8%
same,growth inhibition,[1]; at 3.7 µM,-4%
same,growth inhibition,[1]; at 11.0 µM,-11%
same,growth inhibition,[1]; at 33.0 µM,98% (active)
same,growth inhibition,[1]; at 100.0 µM,98% (active)
same,growth inhibition,[2]; at 1.2 µM,1%
same,growth inhibition,[2]; at 3.7 µM,24%
same,growth inhibition,[2]; at 11.0 µM,16%
same,growth inhibition,[2]; at 33.0 µM,40%
same,growth inhibition,[2]; at 100.0 µM,98% (active)
same,growth inhibition,[3]; at 1.2 µM,-18%
same,growth inhibition,[3]; at 3.7 µM,-1%
same,growth inhibition,[3]; at 11.0 µM,-3%
same,growth inhibition,[3]; at 33.0 µM,98% (active)
same,growth inhibition,[3]; at 100.0 µM,99% (active)
same,growth inhibition,[4]; at 1.2 µM,-20%
same,growth inhibition,[4]; at 3.7 µM,-3%
same,growth inhibition,[4]; [16],46%
same,growth inhibition,[4]; at 11.0 µM,12%
same,growth inhibition,[4]; at 33.0 µM,97% (active)
same,growth inhibition,[4]; [17],75% (active)
same,growth inhibition,[4]; at 50.0 µM,-24.6%
same,growth inhibition,[4]; at 100.0 µM,99% (active)
same,growth inhibition,[5]; at 1.2 µM,-19%
same,growth inhibition,[5]; at 3.7 µM,-8%
same,growth inhibition,[5]; [16],22%
same,growth inhibition,[5]; at 11.0 µM,-7%
same,growth inhibition,[5]; at 33.0 µM,98% (active)
same,growth inhibition,[5]; [17],97% (active)
same,growth inhibition,[5]; at 50.0 µM,-52.2%
same,growth inhibition,[5]; at 100.0 µM,98% (active)
same,growth inhibition,[6]; at 1.2 µM,-21%
same,growth inhibition,[6]; at 3.7 µM,-21%
same,growth inhibition,[6]; at 11.0 µM,-19%
same,growth inhibition,[6]; at 33.0 µM,97% (active)
same,growth inhibition,[6]; at 100.0 µM,98% (active)
same,growth inhibition,[7]; [16],55%
same,growth inhibition,[7]; [17],93% (active)
same,growth inhibition,[7]; at 50.0 µM,-18.5%
same,growth inhibition,[8]; at 1.2 µM,10%
same,growth inhibition,[8]; at 3.7 µM,5%
same,growth inhibition,[8]; at 11.0 µM,26%
same,growth inhibition,[8]; at 33.0 µM,98% (active)
same,growth inhibition,[8]; at 100.0 µM,99% (active)
same,growth inhibition,[9]; [16],12%
same,growth inhibition,[9]; [17],59%
same,growth inhibition,[9]; at 50.0 µM,10.6%
same,growth inhibition,[10]; at 1.2 µM,-9%
same,growth inhibition,[10]; at 3.7 µM,-11%
same,growth inhibition,[10]; [16],28%
same,growth inhibition,[10]; at 11.0 µM,5%
same,growth inhibition,[10]; at 33.0 µM,98% (active)
same,growth inhibition,[10]; [17],97% (active)
same,growth inhibition,[10]; at 50.0 µM,-43.2%
same,growth inhibition,[10]; at 100.0 µM,99% (active)
same,growth inhibition,[11]; at 1.2 µM,-63%
same,growth inhibition,[11]; at 3.7 µM,-43%
same,growth inhibition,[11]; at 11.0 µM,37%
same,growth inhibition,[11]; at 33.0 µM,46%
same,growth inhibition,[11]; at 100.0 µM,88% (active)
same,growth inhibition,[12]; at 1.2 µM,12%
same,growth inhibition,[12]; at 3.7 µM,-8%
same,growth inhibition,[12]; at 11.0 µM,3%
same,growth inhibition,[12]; at 33.0 µM,98% (active)
same,growth inhibition,[12]; at 100.0 µM,99% (active)
same,growth inhibition,[13]; at 1.2 µM,-7%
same,growth inhibition,[13]; at 3.7 µM,16%
same,growth inhibition,[13]; at 11.0 µM,36%
same,growth inhibition,[13]; at 33.0 µM,98% (active)
same,growth inhibition,[13]; at 100.0 µM,99% (active)
same,growth inhibition,[14]; [16],69%
same,growth inhibition,[14]; [17],87% (active)
same,growth inhibition,[14]; at 50.0 µM,89.3% (active)
same,growth inhibition,[15]; at 1.2 µM,-25%
same,growth inhibition,[15]; at 3.7 µM,-7%
same,growth inhibition,[15]; at 11.0 µM,4%
same,growth inhibition,[15]; at 33.0 µM,98% (active)
same,growth inhibition,[15]; at 100.0 µM,99% (active)
O=C1C(Br)=CC(Br)(Br)C=C1Br,growth inhibition,[1]; at 1.2 µM,6%
same,growth inhibition,[1]; at 3.7 µM,9%
same,growth inhibition,[1]; at 11.0 µM,47%
same,growth inhibition,[1]; at 33.0 µM,97% (active)
same,growth inhibition,[1]; at 100.0 µM,99% (active)
same,growth inhibition,[2]; at 1.2 µM,24%
same,growth inhibition,[2]; at 3.7 µM,31%
same,growth inhibition,[2]; at 11.0 µM,70% (active)
same,growth inhibition,[2]; at 33.0 µM,98% (active)
same,growth inhibition,[2]; at 100.0 µM,98% (active)
same,growth inhibition,[3]; at 1.2 µM,9%
same,growth inhibition,[3]; at 3.7 µM,1%
same,growth inhibition,[3]; at 11.0 µM,58%
same,growth inhibition,[3]; at 33.0 µM,98% (active)
same,growth inhibition,[3]; at 100.0 µM,99% (active)
same,growth inhibition,[4]; at 1.2 µM,0%
same,growth inhibition,[4]; at 3.7 µM,-3%
same,growth inhibition,[4]; [16],99% (active)
same,growth inhibition,[4]; at 11.0 µM,30%
same,growth inhibition,[4]; at 33.0 µM,95% (active)
same,growth inhibition,[4]; [17],99% (active)
same,growth inhibition,[4]; at 50.0 µM,90.8% (active)
same,growth inhibition,[4]; at 100.0 µM,98% (active)
same,growth inhibition,[5]; at 1.2 µM,6%
same,growth inhibition,[5]; at 3.7 µM,28%
same,growth inhibition,[5]; [16],100% (active)
same,growth inhibition,[5]; at 11.0 µM,51%
same,growth inhibition,[5]; at 33.0 µM,99% (active)
same,growth inhibition,[5]; [17],97% (active)
same,growth inhibition,[5]; at 50.0 µM,93.5% (active)
same,growth inhibition,[5]; at 100.0 µM,99% (active)
same,growth inhibition,[6]; at 1.2 µM,-32%
same,growth inhibition,[6]; at 3.7 µM,-10%
same,growth inhibition,[6]; at 11.0 µM,28%
same,growth inhibition,[6]; at 33.0 µM,95% (active)
same,growth inhibition,[6]; at 100.0 µM,98% (active)
same,growth inhibition,[7]; [16],-27%
same,growth inhibition,[7]; [17],100% (active)
same,growth inhibition,[7]; at 50.0 µM,93.7% (active)
same,growth inhibition,[8]; at 1.2 µM,24%
same,growth inhibition,[8]; at 3.7 µM,18%
same,growth inhibition,[8]; at 11.0 µM,34%
same,growth inhibition,[8]; at 33.0 µM,98% (active)
same,growth inhibition,[8]; at 100.0 µM,99% (active)
same,growth inhibition,[9]; [16],56%
same,growth inhibition,[9]; [17],100% (active)
same,growth inhibition,[9]; at 50.0 µM,92.5% (active)
same,growth inhibition,[10]; at 1.2 µM,-8%
same,growth inhibition,[10]; at 3.7 µM,-16%
same,growth inhibition,[10]; [16],21%
same,growth inhibition,[10]; at 11.0 µM,7%
same,growth inhibition,[10]; at 33.0 µM,96% (active)
same,growth inhibition,[10]; [17],99% (active)
same,growth inhibition,[10]; at 50.0 µM,92% (active)
same,growth inhibition,[10]; at 100.0 µM,98% (active)
same,growth inhibition,[11]; at 1.2 µM,-9%
same,growth inhibition,[11]; at 3.7 µM,-11%
same,growth inhibition,[11]; at 11.0 µM,51%
same,growth inhibition,[11]; at 33.0 µM,96% (active)
same,growth inhibition,[11]; at 100.0 µM,98% (active)
same,growth inhibition,[12]; at 1.2 µM,-8%
same,growth inhibition,[12]; at 3.7 µM,-10%
same,growth inhibition,[12]; at 11.0 µM,46%
same,growth inhibition,[12]; at 33.0 µM,96% (active)
same,growth inhibition,[12]; at 100.0 µM,98% (active)
same,growth inhibition,[13]; at 1.2 µM,2%
same,growth inhibition,[13]; at 3.7 µM,5%
same,growth inhibition,[13]; at 11.0 µM,59%
same,growth inhibition,[13]; at 33.0 µM,96% (active)
same,growth inhibition,[13]; at 100.0 µM,98% (active)
same,growth inhibition,[14]; [16],100% (active)
same,growth inhibition,[14]; [17],100% (active)
same,growth inhibition,[14]; at 50.0 µM,90.6% (active)
same,growth inhibition,[15]; at 1.2 µM,-4%
same,growth inhibition,[15]; at 3.7 µM,-13%
same,growth inhibition,[15]; at 11.0 µM,26%
same,growth inhibition,[15]; at 33.0 µM,95% (active)
same,growth inhibition,[15]; at 100.0 µM,98% (active)
